From PubChem BioAssay (NCATS)
Inconclusive results are not listed. Calls of active or inactive are those of the source. Unless noted, calls come from the whole dose curve; as a rule, active = well fitted curve in either direction with a large enough effect (not every such curve was filed as active); inconclusive = small, poorly fitted or top-dose-only effect, or another doubt; inactive = flat fitted curve, though single readings scatter.

Experiments:
[1] = target: Lysosomal acid glucosylceramidase (Homo sapiens) (UniProt P04062); experiment: Glucocerebrosidase-p2 (AID 348; in the data active = potency below about 10 µM; note: potency is the fitted concentration of half-maximal effect); conditions: purified GBA, blue fluorogenic substrate, 40 min
Method in brief: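 Compounds titrated from 0.6 nM upwards against 0.2 nM enzyme in pH 5.9 citric acid/KH2PO4, taurocholate, tween-20; blue fluorogenic substrate 80 uM, 40 min room temperature, stopped and read Ex 365/Em 440 for AC50.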

[2] = AP1 Signaling Pathway (AID 357); conditions: ME-180 AP-1-bla reporter, EGF-induced, beta-lactamase ratio, 5 h; at 7.69 µM (top of the series) unless noted;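 note: ME-180 reporter cells stimulated with EGF at its EC50 level; % is set by controls: 0 for no effect and ±100 for the full control effect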
Method in brief: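 Titration-series screen for positive or negative modulators of EC50 EGF-induced signaling in ME-180 cells carrying an AP-1-driven beta-lactamase reporter. After 5 hours at 37 degrees Celsius, CCF4 460nm/530nm emission ratio gave %Activity; AC50 values derived.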

[3] = NFAT Signaling Pathway (AID 444); conditions: Jurkat NFAT-bla M1, carbachol, beta-lactamase ratio, 5 h; at 7.69 µM (top of the series) unless noted;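 note: carbachol stimulus at about its EC50 of 1 µM final; % is set by controls: 0 for no effect and ±100 for the full control effect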
Method in brief: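 Jurkat cells with NFAT-driven β-lactamase reporter and co-expressed M1 receptor, stimulated with carbachol (final 1 uM, ~EC50), compound titration, 5 h at 37 °C. CCF4 loaded 1 h at RT; 460/530 nm ratio gave %activity and AC50.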

[4] = Stat Signaling Pathway (AID 446); conditions: ME-180 SIE beta-lactamase reporter, IL-6 stimulated, 5 h; at 7.69 µM (top of the series) unless noted;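 note: ME-180 cervical cancer cells given 40 pM IL-6 alongside compound; SIE-controlled beta-lactamase reporter measured as 460/530 nm FRET emission ratio; % is set by controls: 0 for no effect and ±100 for the full control effect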
Method in brief: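 Reporter line: ME-180 cervical carcinoma, SIE-beta-lactamase. Treatment: compound with 40 pM IL-6, 5 hrs, 37 C, in low-serum OPTI-MEM with 10 mM HEPES pH 7.3. Detection: 460/530 nm fluorescence.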

[5] = target: Glucocorticoid receptor (Homo sapiens) (UniProt P04150); experiment: GR-EFC Redistribution (AID 451; calls by dose curve; note: potency is the fitted concentration of half-maximal effect); conditions: CHO-K1 GR-EFC translocation, beta-gal luminescence, 2 h
Method in brief: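 CHO-K1 cells expressing nuclear EA and GR-ED fragments of b-gal; compounds titrated up to 46 uM final, 2 h at 37 C. GR nuclear translocation read as complemented b-gal luminescence after 1 h RT detection.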

[6] = target: Mitogen-activated protein kinase 10 (Mus musculus) (UniProt Q61831); experiment: JNK3 AlphaScreen Assay (AID 530); conditions: JNK3 lysate, c-Jun phosphorylation; series mostly up to 57.1 µM;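 note: kinase came from lysate of stimulated human HepG2 cells; signal reports phosphorylation of biotinylated GST-cJun 1-79 at Ser73 with 10 µM ATP; % is set by controls: 0 for no effect and ±100 for the full control effect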
Method in brief: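 Pre-activated (IL-1β/TNFα) JNK3 in HepG2 lysates phosphorylates biotin-GST-cJun(1-79), 10 uM ATP; anti-phospho-cJun(Ser73) AlphaScreen read at room temperature, pH 7.6 Tris buffer. Compounds pre-incubated 15 min as titrations.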

[7] = target: 3',5'-cyclic-AMP phosphodiesterase 4B (Homo sapiens) (UniProt Q07343); experiment: qHTS Assay for Inhibitors of PDE-IV (AID 607; active = well fitted activation curve with a large enough effect in the main read-out, with a control signal flat, not every such curve was filed as active; note: % of control where 0% means no effect); conditions: HEK293 ACTOne CNG channel cells, membrane potential fluorescence; series mostly up to 22.9 µM
Method in brief: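 Cell-based read-out of cAMP via a modified cyclic nucleotide-gated channel and membrane potential dye (535/590 nm) in HEK293 cells expressing PDE4 endogenously. Compounds tested up to 22.9 uM final; 100 uM RO 20-1724 reference.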

[8] = target: Cytochrome P450 3A4 (Homo sapiens) (UniProt P08684); experiment: qHTS Assay for Inhibitors and Substrates of Cytochrome P450 3A4 (AID 884; active = well fitted inhibition curve with a large enough effect; note: % is set by controls: 0 for no effect and ±100 for the full control effect; nearly all actives have a fitted effect of over 50% in size); conditions: recombinant CYP3A4, Luciferin-PPXE luminescence; series mostly up to 57.1 µM
Method in brief: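 20 nM human CYP3A4 with 25 uM Luciferin-PPXE (at KM) in 200 mM KPO4, preincubated 10 min with compound; NADPH regeneration started a 60 min RT reaction. Luciferin detected by luminescence, normalized to 57 uM ketoconazole as full inhibition.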

[9] = Primary qHTS for small molecule stabilizers of the endoplasmic reticulum resident proteome: Secreted ER Calcium Modulated Protein (SERCaMP) assay (AID 1508630; active = well fitted inhibition curve with a large enough effect; note: % is set by controls: 0 for no effect and ±100 for the full control effect); conditions: SH-SY5Y GLuc-SERCaMP (Gaussia luciferase released on ER calcium loss) secretion, thapsigargin, luminescence; series mostly up to 38.4 µM
Method in brief: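 GLuc-SERCaMP-expressing SH-SY5Y cells, pretreated 16 h with compound, are challenged with thapsigargin to empty ER calcium stores; after 4 h, coelenterazine is added directly to the medium and luminescence is imaged.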

[10] = target: Glucocorticoid receptor (Homo sapiens) (UniProt P04150); experiment: GR-GFP Redistribution (AID 450;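 active = compounds whose dose series gives a full or clear partial fitted curve of increased nuclear translocation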; note: potency is the fitted concentration of half-maximal effect); conditions: U2OS GR-GFP nuclear translocation, laser cytometry, 2 h
[11] = target: Cytochrome P450 2C19 (Homo sapiens) (UniProt P33261); experiment: qHTS Assay for Inhibitors and Substrates of Cytochrome P450 2C19 (AID 899; active = well fitted inhibition curve with a large enough effect; note: % is set by controls: 0 for no effect and ±100 for the full control effect; nearly all actives have a fitted effect of over 60% in size); conditions: recombinant CYP2C19, luciferin-H EGE luminescence; series mostly up to 57.1 µM
Method in brief: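 Luminescent read-out of luciferin formed from Luciferin-H EGE (10uM, equal to KM). Enzyme 5nM in 50mM KPO4; compound added, 10 min at 37C, then NADPH regenerating system for 60 min at 37C. Full inhibition defined by 57uM ketoconazole.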

[12] = qHTS Assay for Identification of Small Molecule Agonists for Hypoxia Response Element Signaling Pathway (AID 914; active = well fitted activation curve with a large enough effect in the signal ratio, with a control signal flat, not every such curve was filed as active; the % refers to the signal ratio; note: % of control where 0% means no effect); conditions: ME-180 (cervical carcinoma) HRE-bla reporter, beta-lactamase ratio, CoCl2, 17 h; activation: hits give high values
Method in brief: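 Compounds in a titration series were added to ME-180 reporter cells alongside an EC50 level of CoCl2. After 17 hours, beta-lactamase activity was read as the 460nm/530nm emission ratio of CCF4, giving AC50 values.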

Chain of Glucocorticoid receptor (Homo sapiens) (P04150 whole entry, looked up, the tested form may be a part): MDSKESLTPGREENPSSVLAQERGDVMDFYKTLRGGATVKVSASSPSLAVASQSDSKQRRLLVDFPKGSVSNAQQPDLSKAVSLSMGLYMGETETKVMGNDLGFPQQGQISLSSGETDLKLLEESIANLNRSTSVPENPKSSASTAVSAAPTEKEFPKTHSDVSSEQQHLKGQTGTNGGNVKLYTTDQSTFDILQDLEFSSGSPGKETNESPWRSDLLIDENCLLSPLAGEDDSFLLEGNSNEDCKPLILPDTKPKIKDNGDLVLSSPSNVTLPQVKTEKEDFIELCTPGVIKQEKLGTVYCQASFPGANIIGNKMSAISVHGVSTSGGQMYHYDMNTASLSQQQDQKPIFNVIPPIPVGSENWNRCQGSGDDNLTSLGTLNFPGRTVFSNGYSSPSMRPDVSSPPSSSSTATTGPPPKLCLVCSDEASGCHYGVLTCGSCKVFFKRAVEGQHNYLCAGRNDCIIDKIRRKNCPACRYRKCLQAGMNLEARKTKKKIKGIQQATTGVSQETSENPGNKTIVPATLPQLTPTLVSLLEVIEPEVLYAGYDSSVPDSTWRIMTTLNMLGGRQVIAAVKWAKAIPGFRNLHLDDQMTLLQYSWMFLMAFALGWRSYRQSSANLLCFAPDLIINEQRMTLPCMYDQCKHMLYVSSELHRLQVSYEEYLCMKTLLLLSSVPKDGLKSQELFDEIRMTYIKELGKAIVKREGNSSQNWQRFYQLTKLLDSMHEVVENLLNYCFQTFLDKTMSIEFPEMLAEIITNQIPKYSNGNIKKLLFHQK
Chain of Lysosomal acid glucosylceramidase (Homo sapiens) (P04062 whole entry, looked up): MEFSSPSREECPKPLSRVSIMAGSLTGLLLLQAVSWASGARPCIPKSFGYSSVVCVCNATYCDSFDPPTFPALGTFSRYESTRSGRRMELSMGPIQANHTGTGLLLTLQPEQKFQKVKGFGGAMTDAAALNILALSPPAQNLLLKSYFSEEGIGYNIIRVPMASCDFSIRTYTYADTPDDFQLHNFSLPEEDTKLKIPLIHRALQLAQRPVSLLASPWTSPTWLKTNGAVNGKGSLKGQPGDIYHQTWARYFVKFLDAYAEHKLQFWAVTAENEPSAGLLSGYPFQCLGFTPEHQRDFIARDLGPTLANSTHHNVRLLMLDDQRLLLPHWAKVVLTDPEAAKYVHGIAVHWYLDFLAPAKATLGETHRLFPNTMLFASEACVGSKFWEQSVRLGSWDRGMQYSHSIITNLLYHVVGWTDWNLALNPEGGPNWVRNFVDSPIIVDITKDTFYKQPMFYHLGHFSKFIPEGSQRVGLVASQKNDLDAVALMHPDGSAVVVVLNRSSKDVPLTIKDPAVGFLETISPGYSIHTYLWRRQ
Chain of 3',5'-cyclic-AMP phosphodiesterase 4B (Homo sapiens) (Q07343 whole entry, looked up): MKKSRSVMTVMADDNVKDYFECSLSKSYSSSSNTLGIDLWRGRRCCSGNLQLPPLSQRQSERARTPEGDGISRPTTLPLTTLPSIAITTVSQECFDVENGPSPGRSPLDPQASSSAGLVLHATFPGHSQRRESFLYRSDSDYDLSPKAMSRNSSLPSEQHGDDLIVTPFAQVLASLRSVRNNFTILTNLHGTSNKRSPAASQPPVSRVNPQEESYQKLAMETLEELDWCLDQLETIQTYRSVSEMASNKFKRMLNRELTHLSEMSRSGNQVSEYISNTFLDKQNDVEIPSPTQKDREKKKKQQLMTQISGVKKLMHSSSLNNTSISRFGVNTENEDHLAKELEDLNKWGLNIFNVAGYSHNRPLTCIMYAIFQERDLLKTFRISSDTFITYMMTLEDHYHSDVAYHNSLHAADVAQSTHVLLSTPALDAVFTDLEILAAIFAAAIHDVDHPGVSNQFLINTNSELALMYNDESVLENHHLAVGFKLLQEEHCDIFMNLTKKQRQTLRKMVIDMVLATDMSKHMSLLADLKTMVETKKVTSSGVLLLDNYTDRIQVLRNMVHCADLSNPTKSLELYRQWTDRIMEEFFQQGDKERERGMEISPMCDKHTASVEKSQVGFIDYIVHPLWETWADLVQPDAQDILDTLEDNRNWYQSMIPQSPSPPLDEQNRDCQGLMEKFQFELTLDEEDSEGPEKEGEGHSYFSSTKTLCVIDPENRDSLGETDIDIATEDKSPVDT
Chain of Cytochrome P450 3A4 (Homo sapiens) (P08684 whole entry, looked up): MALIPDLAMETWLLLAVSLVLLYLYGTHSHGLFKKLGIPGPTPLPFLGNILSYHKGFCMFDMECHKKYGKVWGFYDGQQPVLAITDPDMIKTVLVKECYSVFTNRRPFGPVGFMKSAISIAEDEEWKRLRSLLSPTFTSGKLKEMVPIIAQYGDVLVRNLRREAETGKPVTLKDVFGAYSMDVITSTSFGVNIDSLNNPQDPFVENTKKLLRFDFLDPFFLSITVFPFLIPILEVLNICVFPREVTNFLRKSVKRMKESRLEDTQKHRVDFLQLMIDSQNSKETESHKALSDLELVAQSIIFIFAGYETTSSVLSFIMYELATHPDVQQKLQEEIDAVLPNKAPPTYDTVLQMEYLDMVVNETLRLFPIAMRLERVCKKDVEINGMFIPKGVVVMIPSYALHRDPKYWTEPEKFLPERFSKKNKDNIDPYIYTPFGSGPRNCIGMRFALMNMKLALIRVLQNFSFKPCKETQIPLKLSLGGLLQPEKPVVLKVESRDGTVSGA
Chain of Cytochrome P450 2C19 (Homo sapiens) (P33261 whole entry, looked up): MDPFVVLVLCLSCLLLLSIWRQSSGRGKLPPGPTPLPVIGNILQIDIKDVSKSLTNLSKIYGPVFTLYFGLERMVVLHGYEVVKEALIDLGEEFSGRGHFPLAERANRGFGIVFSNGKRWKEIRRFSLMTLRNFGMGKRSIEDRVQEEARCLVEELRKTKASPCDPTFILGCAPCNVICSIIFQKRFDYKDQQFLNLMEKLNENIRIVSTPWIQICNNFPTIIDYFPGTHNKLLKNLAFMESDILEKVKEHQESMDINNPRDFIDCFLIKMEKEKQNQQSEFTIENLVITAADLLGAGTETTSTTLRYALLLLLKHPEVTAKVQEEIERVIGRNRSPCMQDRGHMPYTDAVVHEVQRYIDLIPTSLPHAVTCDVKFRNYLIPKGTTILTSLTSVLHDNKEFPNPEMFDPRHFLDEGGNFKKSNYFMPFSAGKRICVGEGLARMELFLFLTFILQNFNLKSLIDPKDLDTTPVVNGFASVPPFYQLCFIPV

COCC(=O)N1CCC2(CC1)CCN(c1ccc(-c3ccccc3)cc1)CC2
inactive: Potency [1] > 11.4 µM | activity change, negative = inhibition [2] -8.62% | activity change, negative = inhibition [3] 2.65% | activity, negative = inhibition [4] -21.1% | Potency [5] > 46 µM | Potency [6] | Potency [7] | Potency [8] | outcome [9]

COCC(=O)N1CCC2(CCCN(c3ccccn3)C2)CC1
inactive: Potency [1] > 11.4 µM | activity change, negative = inhibition [2] 0.674% | activity change, negative = inhibition [3] -15.3% | activity, negative = inhibition [4] 11.7% | Potency [5] > 46 µM | Potency [6] | Potency [7] | outcome [9]

N#CCCn1c(=O)c(-c2cccs2)nc2cnc(Oc3ccccc3)nc21
inactive: Potency [1] > 11.4 µM | activity change, negative = inhibition [2] 9.42% | activity change, negative = inhibition [3] 15.6% | Potency [10] > 9.22 µM | Potency [5] > 46 µM | Potency [6] | Potency [7] | outcome [9]

COc1ccc(C(=O)N2CCC[C@@]3(CCN(C)C3)C2)cc1
inactive: Potency [1] > 11.4 µM | activity change, negative = inhibition [2] 10.5% | activity change, negative = inhibition [3] -2.06% | activity, negative = inhibition [4] 1.69% | Potency [5] > 46 µM | Potency [6] | Potency [7] | outcome [9]

COCC(=O)N1CCC2(CCN(Cc3cc(C(F)(F)F)cc(C(F)(F)F)c3)CC2)CC1
inactive: Potency [1] > 11.4 µM | activity change, negative = inhibition [2] 4.92% | activity change, negative = inhibition [3] -3.18% | activity, negative = inhibition [4] 8.32% | Potency [5] > 46 µM | Potency [6] | Potency [7] | outcome [9]

O=C(Nc1cccc(F)c1)N1CC2(CCN(C(=O)c3ccncc3)CC2)C1
inactive: Potency [1] > 11.4 µM | activity change, negative = inhibition [2] -11.4% | activity change, negative = inhibition [3] 9.26% | activity, negative = inhibition [4] 1.8% | Potency [5] > 46 µM | Potency [6] | Potency [7] | Potency [11] | outcome [9]

N#Cc1ccc(CN2CC[C@@]3(CCCN(C(=O)c4ccco4)C3)C2)cc1
inactive: Potency [1] > 11.4 µM | activity change, negative = inhibition [2] 0.694% | activity change, negative = inhibition [3] -6.92% | activity, negative = inhibition [4] 12.6% | Potency [5] > 46 µM | Potency [6] | Potency [7] | outcome [9]

COC(=O)N1CCC2(CCCN(c3ncccn3)C2)CC1
inactive: Potency [1] > 11.4 µM | activity change, negative = inhibition [2] -15% | activity change, negative = inhibition [3] 6.41% | activity, negative = inhibition [4] 1.72% | Potency [5] > 46 µM | Potency [6] | Potency [7] | activation [12] 12.6% | outcome [9]
